HIF-2a block: HIF-2a inhibition; 786-0 RCC cells HIF-2a reporter, luciferase luminescence, overnight; inhibition, % at 18.8 µM; 0.72% of 360,000 active;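 active = inhibition of the luminescence signal of 40% or more relative to plate controls, in a single-dose primary screen at 18.75 µM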
KKLEB tox: CF airway cell cytotoxicity counter-screen | KKLEB CF airway cells viability, ATPlite luminescence, overnight; active compounds read low; cells stimulated with P. aeruginosa culture filtrate | activity change (cytotoxicity), % at 5 µM | 0.36% of 360,000 active;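 active = corrected activity change at or below -50% at 5 µM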
C8 TRAIL sens: caspase-8 TRAIL sensitization. NB7+C8 cells + TRAIL, ATPlite viability luminescence. inhibition (viability loss, TRAIL sensitization), % at 10 µM. 1% of 360,000 active;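 active = compounds causing at least 50% loss of cell viability in the single-dose screen, relative to plate controls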
CF NFkB inh: cystic fibrosis NF-kB activation inhibition | KKLEB NF-kB-GFP reporter, PAF-induced, GFP fluorescence overnight | inhibition, % at 5 µM | 0.86% of 360,000 active | AID 588850;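 active = at least 50% inhibition at 5 µM, scaled per plate between neutral and stimulator controls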;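 also: PAF is a Pseudomonas aeruginosa culture filtrate used as stimulus; plate controls were PAF-stimulated DMSO wells for no effect and unstimulated DMSO wells for full effect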
PPC-1+TRAIL kill: PPC-1 cancer cell killing with TRAIL present; 0.41% of 220,000 active; PPC-1 cells + TRAIL, ATPLite viability luminescence; AID 1443; cell killing (% activity), % at 4 µM or 5 µM;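 active = cell killing above 50% in the first pass at 4 µM, then a duplicate retest at 5 µM averaging 50% or more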;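 also: plate controls were cells with TRAIL plus DMSO for no effect and medium-only wells lacking cells for full effect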
Peg3 prom inh: reduces Peg3 promoter-driven luciferase expression in HeLa; inhibition, % at 20 µM; HeLa PEG-Prom luciferase reporter, luminescence, overnight; 1.7% of 360,000 active;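 active = inhibition of at least 50% at 20 µM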
Starred values were filed as active, the others as inactive. Sampled rows, rich in hits. Any-hit rate of the full collection: about 3.1%.

`O=C(CCN1C(=O)/C(=C\c2ccccc2)SC1=S)Nc1ccc(C(=O)O)cc1` gave HIF-2a block 19.2, KKLEB tox 0.5, C8 TRAIL sens -52.4, CF NFkB inh 18.2 and Peg3 prom inh 11.7.
CCCCCCCCCCCC(=O)N1CC(=O)NC(=O)C1 was read as HIF-2a block -2.1, KKLEB tox -9.7, C8 TRAIL sens 3.1, CF NFkB inh -2.4, PPC-1+TRAIL kill 8.4 and Peg3 prom inh 1.6.
`O=C(c1ccccc1Cl)N1CCNCC1` gave HIF-2a block 9.9, KKLEB tox -3.9, C8 TRAIL sens -4.7, CF NFkB inh 0.1, PPC-1+TRAIL kill 3.8 and Peg3 prom inh 5.7.
Screening CC(Cl)C(=O)NC(=O)NC12CC3CC(CC(C3)C1)C2 (stereo not drawn) returned HIF-2a block 4.0, KKLEB tox 1.5, C8 TRAIL sens -0.3, CF NFkB inh -35.9, PPC-1+TRAIL kill 20.6 and Peg3 prom inh 29.0.
Screening O=C(COC(=O)CNC(=O)C1CCCCC1)NCc1ccc(Cl)cc1 returned HIF-2a block 7.8, KKLEB tox -0.8, C8 TRAIL sens 1.0, CF NFkB inh -14.9 and Peg3 prom inh 4.3.
Screening NC(=O)c1ccsc1NC(=O)CN1CCN(S(=O)(=O)c2ccccc2C(F)(F)F)CC1 returned HIF-2a block 11.7, KKLEB tox -10.8, C8 TRAIL sens 22.1, CF NFkB inh 13.0 and Peg3 prom inh 61.0*.
C/C(=N\NC(=O)c1ccc2ccccc2c1)c1cccs1 was read as HIF-2a block -206.8, KKLEB tox -2.5, C8 TRAIL sens 55.1*, CF NFkB inh 6.2 and Peg3 prom inh -195.2.
`N#CC1=C(N)C(C#N)(C#N)C(c2cccnc2)C2CCCC=C12` (stereo not drawn) gave PPC-1+TRAIL kill 8.2.
COc1ccc(-c2nc(NC(=O)c3ccc(OCC(=O)N4CCOCC4)c(OC)c3)sc2C)cc1 was read as HIF-2a block 8.0, KKLEB tox 5.1, C8 TRAIL sens 15.9, CF NFkB inh -30.7, PPC-1+TRAIL kill 7.0 and Peg3 prom inh 65.9*.
Screening N/C(=N/O)c1nc(N2CCCC2)nc(N(c2ccccc2)c2ccccc2)n1 returned HIF-2a block 30.6, KKLEB tox -4.5, C8 TRAIL sens 59.1*, CF NFkB inh 5.1, PPC-1+TRAIL kill 27.0 and Peg3 prom inh 27.0.
`Cc1ccccc1S(=O)(=O)NC(=O)C1(C)CCN1C(=O)COc1ccc(Cl)cc1` (stereo not drawn) gave HIF-2a block 11.3, KKLEB tox 9.7, C8 TRAIL sens -9.3, CF NFkB inh 4.5 and Peg3 prom inh 11.7.
`CC(=O)Nc1ccc(NC(=O)COC(=O)C2(c3ccc(Cl)cc3)CCCC2)cc1` gave HIF-2a block 31.1, KKLEB tox 9.8, C8 TRAIL sens 12.1, CF NFkB inh -10.4, PPC-1+TRAIL kill 26.8 and Peg3 prom inh 16.5.
`CCOc1cc(N2CCOCC2)c(OCC)cc1NC(=O)c1nn(CC)c(=O)c2ccccc12` gave HIF-2a block -17.8, KKLEB tox -13.1, C8 TRAIL sens 47.0, CF NFkB inh 18.5 and Peg3 prom inh 60.5*.
Screening CC1(C(=O)N/N=C/c2c(F)c(F)c(F)c(F)c2F)CC1(Cl)Cl (stereo not drawn) returned HIF-2a block 25.6, KKLEB tox -0.8, C8 TRAIL sens 76.7*, CF NFkB inh -2.9 and Peg3 prom inh 16.2.
`O=C(c1ccc(-c2ccc([N+](=O)[O-])cc2)o1)N1CCCC(C(F)(F)F)C1` (stereo not drawn) gave HIF-2a block -127.8, KKLEB tox -5.7, C8 TRAIL sens 0.0, CF NFkB inh -1.9 and Peg3 prom inh -131.6.
`N#Cc1cc(C(=O)c2cc(Br)ccc2O)cn(C2CCCCC2)c1=O` gave HIF-2a block 2.7, KKLEB tox -6.9, C8 TRAIL sens 8.5, CF NFkB inh 32.6, PPC-1+TRAIL kill -5.1 and Peg3 prom inh 51.5*.
`Nc1nn2cc(-c3ccc(Br)cc3)nc2c2ccccc12` gave HIF-2a block -328.6, KKLEB tox -24.9, C8 TRAIL sens 50.7*, CF NFkB inh -59.6, PPC-1+TRAIL kill 40.5 and Peg3 prom inh -235.1.
For C[C@]12CCC(=O)C=C1CC[C@@H]1[C@@H]2[C@@H](O)C[C@@]2(C)[C@H]1CC[C@]2(O)C(=O)CO the results were HIF-2a block 29.9, KKLEB tox 2.7, C8 TRAIL sens -4.2, CF NFkB inh 72.7*, PPC-1+TRAIL kill 8.9 and Peg3 prom inh -5.3.

Compound activity: PubChem, Sanford-Burnham Center for Chemical Genomics
